This is part of a sample that, as a whole, favours compounds with a hit. Of some 83,000 tested, about 20% had one in any assay.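 Each cell line was grown in a 96-well plate and treated with one concentration of compound for 48 hours. Values below 10 were considered active.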 Values without a mark were called inactive. Activity calls are given as the source filed them.
Each molecule was assayed on SK-OV-3 ovarian (assay: NCI-60 one-dose screen, 48 h (100 = growth as untreated, 0 = no growth, -100 = all killed)). Details: 10 µM unless noted.
Protocol: Growth inhibition of the SK-OV-3 human tumor cell line is measured as a screen for anti-cancer activity. Cells are grown in 96 well plates and exposed to the test compound for 48 hours. Compounds are tested at a single concentration, which is 10^-5 M for most compounds. The reported endpoint is percent growth (GI% or GIPRCNT), where numbers from 0 - 100% represent growth inhibition, and numbers from -100% - 0 represent cell death. For example, a value of 40 represents 60% growth inhibition. A value of 0 means no net growth occurred over the course of the experiment. A value of -40 indicates 40% of cells at the beginning of the experiment died by the end of the experiment. A value of -100 means all cells are dead at the end of the experiment.
NCI-60 Human Tumor Cell Lines Screen was performed using the standard one-dose NCI protocol, which is described in more detail at https://dtp.cancer.gov/discovery_development/nci-60/default.htm.
Compounds with GIPRCNT values below 10 were considered active. Activity score was based on GIPRCNT using the following formula: […]
Score is 0 for GIPRCNT values of 100 or above, 50 for GIPRCNT values of 0, and 100 for GIPRCNT values of -100.

In order of falling growth:
1. Nc1cc(-c2c[nH]c3ccccc23)nc2cc(-c3c[nH]c4ccccc34)nn12  139%
2. CCOC(=O)c1csc(NC(=O)CSc2nc3sc4c(c3c(=O)n2-c2ccc(Cl)cc2)CCCC4)n1  135%
3. CC(=O)Oc1ccccc1C(=O)Nc1ccc(C(=O)/C=C/c2cccs2)cc1  132%
4. Cn1cc(-c2cc(N)n3nc(-c4cn(C)c5ccc(F)cc45)cc3n2)c2cc(F)ccc21  128%
5. COc1cc(-c2nc3ccc(-c4nnc(SCC(=O)Nc5ccc(C(=O)/C=C/c6ccc(Cl)cc6)cc5)o4)cc3[nH]2)cc(OC)c1OC  121%
6. COc1ccccc1C(=O)CSc1nc(Nc2ccc(S(N)(=O)=O)cc2)c2ccccc2n1  121%
7. N#Cc1nc(-c2ccccc2)oc1N1CCC(CO)C1 (stereo not given)  121%
8. C/C(=C(/c1ccc(Cl)cc1)c1ccc(OCCN)cc1)c1ccc(C)cc1  120%
9. N#Cc1ccc(C(=O)CSc2nc(Nc3ccc(S(N)(=O)=O)cc3)c3ccccc3n2)cc1  116%
10. Clc1ccc(Cc2nnc3sc(-c4cccnc4)nn23)cc1  114%
11. O=C(CCCN1C(=O)/C(=C/c2ccccc2F)SC1=S)N1CCOCC1  114%
12. Cc1cccc(/C=C/c2nn3c(-c4ccco4)nnc3s2)c1  114%
13. COc1cc2nc(-c3ccc(C)cc3)cc(OCCCNCC3CCCO3)c2cc1OC (stereo not given)  113%
14. O=C(CSc1nnc(-c2ccc3nc(-c4ccc(Cl)cc4)[nH]c3c2)o1)Nc1ccc(C(=O)/C=C/c2ccc(Cl)cc2)cc1  110%
15. C#Cc1nc(C2=C(C)C(=O)/C(=N/OC(C)=O)C2)cs1  104%
16. COc1cc(N=Cc2sc(Nc3nccs3)nc2O)cc(OC)c1OC  104%
17. C=C1CC[C@H]2[C@@](C)(CCC3OC(c4ccc(OCc5cn(C6CC(OC(C)=O)C(OC(C)=O)C(COC(C)=O)O6)nn5)cc4)OC[C@]32C)[C@@H]1/C=C/C1=CCOC1=O (stereo not given in full)  103%
18. O=C(CCN1C(=O)/C(=C/c2ccccc2)SC1=S)N1CCOCC1  98.5%
19. O=C1Nc2cc(Cl)ccc2/C1=C\c1ccc(OCc2ccc([N+](=O)[O-])cc2)cc1  98%
20. Cc1ccc(C(=O)Nc2cccc(C(F)(F)F)c2)cc1Nc1nc(-c2cnccn2)nc2c1cnn2C  97.9%
21. CS(=O)(=O)c1ccc(-c2nc3ccccn3c2C=Nc2ccc(Cl)cc2)cc1  96.9%
22. O=C(c1ccc(O)cc1)C1[C@H](c2ccc(Cl)cc2)[C@@H](c2ccccc2)NC12C(=O)Nc1ccc(Cl)cc12 (stereo not given in full)  94.6%
23. CS(=O)(=O)c1ccc(-n2cc(/C=C/C(=O)c3ccc(NC(=O)CO[N+](=O)[O-])cc3)c(-c3ccc(Cl)cc3)n2)cc1  89.7%
24. CC(C)NC(=O)c1cc(-c2ccc(NC(=O)Nc3ccc(N4CCOCC4)c(C(F)(F)F)c3)cc2)nc2cccnc12  88.5%
25. Cn1ccnc1C(=O)/C=C/c1ccc(NC(=O)Nc2ccc(Cl)cc2)cc1  84.3%
26. N/C(=N\c1nc2c(Cl)cc(Cl)cc2s1)C(Cl)(Cl)Cl  83.8%
27. COc1ccc(C(=O)/C=C/c2ccc(OCc3ccc(Cl)cc3)c(OC)c2)cc1OC  82.9%
28. CNC(=O)c1cc(-c2ccc(NC(=O)Nc3ccc(N4CCN(C)CC4)c(C(F)(F)F)c3)cc2)nc2cccnc12  59.7%
29. Clc1ccc2oc3c(NCCCN4CCOCC4)c4ccccc4nc3c2c1  57.8%
30. COc1cc(/C=C/C(=O)c2cc(OC)c(OC)c(OC)c2)ccc1OCc1ccc(F)cc1  45.5%
31. N#Cc1c(-c2ccc(Cl)cc2)nc2c(-c3ccccc3)c(Nc3ccccc3)nn2c1N  42.7%
32. COc1cc(-c2ccc3ncnc(NC(C)c4ccccc4)c3c2)cnc1OC (stereo not given)  40.4%
33. CN1C(=O)N(c2ccccc2)C2N=C(N/N=C/c3ccccc3)SC21 (stereo not given)  37.1%
34. O=C(N/N=C/c1ccco1)c1[nH]c2ccc(Br)cc2c1-c1ccccc1  36.1%
35. CCC/C=C/C=C/C(=O)N[C@@H](Cc1cc(F)cc(F)c1)C(=O)N[C@@H]1C(=O)N2CCC[C@H]2C(=O)N2CCCC[C@H]2C(=O)N[C@@H](C)C(=O)N2C[C@H](C)C[C@H]2C(=O)O[C@H]1C  30%
36. CN1CCc2c(sc3ncnc(N/N=C/c4ccc(Cl)c(Cl)c4)c23)C1  28.3%
37. COc1ccc(NC(=O)c2sc3nc(-c4cnccn4)cc(-c4cccs4)c3c2N)cc1  23.1%

With `Cc1[nH]nc2ncc(C#Cc3cncc(C(=O)Nc4ccc(CN5CCN(C)CC5)c(C(F)(F)F)c4)c3)cc12` the growth was 0.879% (active).
`O=C1Nc2cc(Cl)ccc2/C1=C\c1ccc(OCc2ccc(Br)cc2F)cc1` was tested, and the growth was -36.9% (active).
For `c1ccc2c(NCCCN3CCOCC3)c3oc4ccccc4c3nc2c1`, the growth was -9.67% (active).
